Screening data deposited in PubChem by National Center for Advancing Translational Sciences (NCATS).
KB-3-1 tox: qHTS assay for MDR1-selective chemotherapeutics: Primary screen using the parental adenocarcinoma cell KB-3-1. KB-3-1 viability, CellTiter-Glo ATP luminescence, 72 h. Potency, µM (titrated, usually from 46.1 µM), usual class: cytotoxic. 1.4% of 400,000 active. AID 1347075, 2019; note: potency is the fitted concentration of half-maximal effect; % is set by controls: 0 for no effect and ±100 for the full control effect; nearly all actives have a fitted effect of over 60% in size
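Viability of parental KB-3-1 cells, measured by CellTiter-Glo luminescence, followed a 72 h incubation at 37 °C with pinned compounds in phenol-red-free DMEM containing 10% FBS.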
D3 antag: qHTS of D3 Dopamine Receptor Antagonist: qHTS | D(3) dopamine receptor (Homo sapiens), P35462 | D3R cells, DiscoveRx beta-arrestin luminescence, antagonist mode; stronger effect = lower value | max response, negative = inhibition, % | 2.5% of 360,000 active; in the data active = max response below about -50%; inconclusive = no clear call, values can overlap the other calls; note: % is set by controls: 0 for no effect and ±100 for the full control effect
Target sequence (P35462 whole entry, looked up): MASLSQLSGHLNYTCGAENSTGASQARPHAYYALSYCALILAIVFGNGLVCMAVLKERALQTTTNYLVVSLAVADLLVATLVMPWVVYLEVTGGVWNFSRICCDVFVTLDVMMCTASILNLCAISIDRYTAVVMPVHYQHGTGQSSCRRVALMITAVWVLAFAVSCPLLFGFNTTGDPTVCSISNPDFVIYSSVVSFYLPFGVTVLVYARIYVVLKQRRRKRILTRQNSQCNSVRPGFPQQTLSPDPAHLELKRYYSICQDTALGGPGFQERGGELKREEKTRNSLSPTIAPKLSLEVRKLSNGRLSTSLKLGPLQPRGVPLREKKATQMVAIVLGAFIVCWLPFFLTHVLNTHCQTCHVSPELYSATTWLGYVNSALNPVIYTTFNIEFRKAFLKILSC
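Cells plated overnight at 1500 cells/well, then exposed to library compounds with dopamine controls for 90 minutes at 37 degrees C. DiscoveRx reagent added for 30–60 minutes at room temperature; luminescence read, quantitative HTS format.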
D3 ag: qHTS of D3 Dopamine Receptor Agonist: qHTS; D(3) dopamine receptor (Homo sapiens), P35462; D3R DiscoveRx beta-arrestin cells, luminescence, 90 min; max activation, %; 0.58% of 410,000 active; AID 652048, 2013; in the data active = max activation above about 30%; note: 0% is about no effect
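Agonist mode: compounds and dopamine controls were applied to plated cells for 90 min at 37 degrees C after an overnight attachment at 1500 cells/well. Luminescent read-out followed 30 - 60 minutes at room temperature with DiscoveRx detection reagent.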
SW480 rereplic: A quantitative high throughput screen for small molecules that induce DNA re-replication in SW480 colon adenocarcinoma cells; SW480 DNA re-replication, Hoechst DNA content imaging, 48 h; Potency, µM (top dose mostly 46.1 µM), inactives show at the highest dose re-replication activation, hits mostly activators; 1.8% of 340,000 active; AID 624297, 2012; note: potency is the fitted concentration of half-maximal effect; % of control where 0% means no effect; nearly all actives have a fitted effect of over 55% in size
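First, 250 cells per well were seeded. Next, compound or vehicle (23 nL) was pinned in, plates sat 48 hr at 37 C. Finally Hoechst was added for 40 min before fluorescence scanning.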
KB-V1 MDR tox: qHTS assay for MDR1-selective chemotherapeutics: Primary screen using the drug-selected MDR subline cells KB-V1; KB-V1 MDR cells viability, CellTiter-Glo, 72 h; Potency, µM (series often up to 46.1 µM), actives largely listed as cytotoxic; 3.4% of 400,000 active; AID 1347076, 2019; note: potency is the fitted concentration of half-maximal effect; % is set by controls: 0 for no effect and ±100 for the full control effect; nearly all actives have a fitted effect of over 60% in size
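Cells of the MDR subline KB-V1 are plated, dosed with compound at multiple concentrations, and incubated 72 h at 37 degrees C; CellTiter-Glo is then added and luminescence read after 10 min.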
MCF10A rerep: A quantitative high throughput screen for small molecules that induce DNA re-replication in MCF 10a normal breast cells | Potency, µM (top dose mostly 46.1 µM), without a hit: at the top dose activity, positive = re-replication, most hits filed as activators | 2.9% of 350,000 active | MCF 10A DNA re-replication, Hoechst nuclear intensity, 48 h; note: potency is the fitted concentration of half-maximal effect; % of control where 0% means no effect; nearly all actives have a fitted effect of over 50% in size
* hit, by the source's call; i = inactive; ? = inconclusive; . = not tested or not shown; ! = not active in a repeat; [ ] = remark or other dose. This is a sample that favours compounds with a hit; in the whole collection about 8.9% have one here. Unless noted, calls come from the whole dose curve; as a rule, active = well fitted curve in the direction sought with a large enough effect; inconclusive = small, poorly fitted or top-dose-only effect, or another doubt; inactive = no such curve, though single readings can be large; an effect the other way counts as inactive or inconclusive.

SMILES | KB-3-1 tox | D3 antag | D3 ag | SW480 rereplic | KB-V1 MDR tox | MCF10A rerep
CCCCCCCCCCCCCCCCCCN(CCCCCCCCCCCCCCCCCC)c1ccc(C=O)cc1 | i | . | . | . | i | .
Cc1cccn2c(=O)c3cc(C(=O)NCC4CCCO4)c(=N)n(CCN4CCOCC4)c3nc12 (stereo not drawn) | i | -16 | 4 | 16µM* | i | 15µM*
O=C(N/N=C/c1ccc(O)cc1)c1ccc(COc2cc(Cl)ccc2Cl)o1 | i | ? | 8 | 2% | i | 18µM*
COc1ccc(OCC(=O)NNC(=O)C(=O)Nc2cc(OC)ccc2OC)cc1 | i | 8 | 0 | -9% | i | 0%
COc1cccc(/C=N/n2c(N)c(S(=O)(=O)c3cccs3)c3nc4ccccc4nc32)c1OC | ? | 7 | -7 | 12µM* | ? | 3.7µM*
CCOC(=O)N1CCc2c(sc3c2c(=O)n(-c2ccccc2)c(=O)n3CC(=O)Nc2ccc(OC)cc2OC)C1 | i | . | -5 | . | i | .
Cc1cc(C(=O)NCc2ccccc2)c2c(C)nn(-c3cccc(F)c3)c2n1 | i | . | 10 | . | ? | .
O=c1c(S(=O)(=O)c2ccc(Cl)cc2)cn(Cc2ccc(F)cc2)c2ccc(F)cc12 | i | . | 2 | . | i | .
Cc1cccc(Cn2nnc3c2C(=O)c2ccccc2C3=O)c1 | ? | -16 | -4 | ? | 6.3µM* | 14%
Cc1cccc(C)c1-n1ncc(C(=O)N2CCN(c3ccccc3)CC2)c1C1CCN(C(=O)OC(C)(C)C)CC1 | ? | . | -5 | . | i | .
COc1cc(C(=O)NC2CCN(C)CC2)ccc1Nc1ncc2c(n1)N(CCc1ccccc1)CCC(=O)N2C | ? | -4 | 10 | 0.21µM* | i | 9.2µM*
CN1CCN(CCOc2ccc(Cc3ccccc3)cc2)CC1 | i | 9 | -11 | 0% | ? | ?
O=C(Nc1ccc(N2CCOCC2)c(Cl)c1)c1ccc(Br)o1 | i | 85 | 1 | 1% | ? | 6%
COc1ccc(OC)c(CCNC(=O)c2c3c(nc4ccccc24)C(=O)N(C2CCCCC2)C3)c1 | i | . | -12 | . | i | .
O=C(Nc1nc2c(s1)CCCC2)C1CCCN1C(=O)c1cccs1 (stereo not drawn) | i | -53* | -5 | 9% | i | 4%
O=C(CSc1nc2ccccc2c(=O)[nH]1)c1ccc(O)cc1O | i | 91 | 14 | 17% | i | 9%
COC(=O)/C(N=Nc1cccc(C(F)(F)F)c1)=C(\C)O | ? | -21 | 5 | 1% | 5.8µM* | 3%
Cn1c(CN2CCCCC2)nc2cc(NC(=O)c3ccccc3Cl)ccc21 | ? | 15 | -14 | 0% | 15µM*! | -3%
Cc1cc(C)c2c(N)c(C(=O)c3ccc(Br)cc3)oc2n1 | i | 7 | -7 | 2.6µM* | i | 23µM*
CCCCCc1c(-c2ccccc2)ncn1CCc1ccccc1OC | ? | 38 | 7 | . | 15µM* | .
CN(C)c1ccc(CNC(=O)C2CCN(S(=O)(=O)c3cn(C)cn3)CC2)cc1 | . | . | -15 | . | . | .
Cc1cc(C)nc(SCCCNCc2ccccc2)n1 | i | -67* | -26 | -46% | i | 10%
CC(C)(C)C(=O)Cn1ncc(Br)c(Br)c1=O | 10µM* | ? | -6 | 7.3µM* | i | 5.8µM*
Cc1ccccc1OCCCN1CCCC1 | i | -60* | -44 | -2% | ? | 10%
Cc1ccc(NC(=O)c2ccc(C)c(S(=O)(=O)N3CCOCC3)c2)nc1 | i | 2 | 4 | -6% | 15µM* | 7%
SMILES | KB-3-1 tox | D3 antag | D3 ag | SW480 rereplic | KB-V1 MDR tox | MCF10A rerep
CCCCN(C)CCOc1ccccc1OCC | i | -98* | -19 | 1% | ? | -9%
Cc1ccc(C(=O)Nc2ccc(Cl)cn2)cc1S(=O)(=O)N1CCOCC1 | i | 18 | 8 | -1% | ? | 7%
O=C(OCCN1CCCCC1)c1ccc(Cl)cc1 | i | -78* | -20 | 3% | i | 19%
COc1cc(Nc2ncc3c(n2)CCN(Cc2cc(Br)cs2)C3)cc(OC)c1 | i | . | -4 | . | i | .
Cc1cc(C)n(CC(=O)N/N=C/c2cc(Br)cc([N+](=O)[O-])c2O)n1 | i | -66* | -12 | 4% | i | ?
Cc1cccc(NC(=O)Cn2c(=O)n(Cc3ccccc3)c(=O)c3sc4ccccc4c32)c1 | i | . | -9 | . | i | .
Cc1ccc(Cl)cc1NC(=O)CN1C(=O)C(C)(C)c2cc(S(=O)(=O)N3CCCCC3)ccc21 | ? | . | -3 | . | ? | .
CCOc1ccccc1Nc1nc(-c2cccc(Cl)c2)c2c(n1)-c1ccccc1OC2 | i | . | -9 | . | i | .
COc1ccc(/C=C(\CC(=O)O)c2nc3ccccc3s2)cc1O | i | -5 | -3 | -8% | i | 6%
O=C(COC(=O)c1ccccc1O)NC12CC3CC(CC(C3)C1)C2 | i | 10 | -4 | 1% | i | 4%
O=C(C1CCCN(Cc2ccccc2Br)C1)N1CCCCC1 (stereo not drawn) | i | -85* | -6 | -2% | i | 7%
Cc1ccc(S(=O)(=O)Oc2cccc(/C=N/Nc3ccc(C(=O)O)cc3)c2)cc1 | i | -1 | 17 | -6% | i | ?
O=C(Cn1c(=O)nc(-c2ccccc2)c2cc(Cl)ccc21)N1CCN(c2ccc(F)cc2)CC1 | . | . | 6 | . | . | .
